Test results as given in publication PMC4552634, “A New Set of Chemical Starting Points with Plasmodium falciparum Transmission-Blocking Potential for Antimalarial Drug Discovery” (PLoS ONE, 2015).
Read-outs that look alike come from different tables or passages of the source. Hit rate of the full screen: of about 13,000 compounds, about 3,200 (25%) showed an effect of 50% or more. This is one part of the list.

System: P. falciparum stage V gametocytes
Design: BacTiter-Glo ATP luminescence viability of purified stage V gametocytes in 384-well plates, per cent inhibition versus DMSO
Conditions: 48 h, 5 µM, inhibitor

| SMILES | % Inhibition (% Inhibition) [%] | % Inhibition [%] |
| --- | --- | --- |
| CC1CC(NCCCNc2cc(=O)c3ccccc3[nH]2)c2c(Cl)c(Cl)cc(Cl)c21 (stereo not drawn) [TCMDC-139486] |  | 41.94 |
| O=C(C=Cc1ccc(-c2ccccc2)cc1)NC1CCC(CN2CCC(c3c[nH]c4ccccc34)CC2)CC1 (stereo not drawn) [TCMDC-139935] | 108 |  |
| CN(C)Cc1c(O)ccc2oc(Cc3ccccc3)cc12 [TCMDC-125816] |  | 62.06 |
| CCc1c(C(=O)NC2CCC(N3CCC(c4ccccc4OC)CC3)CC2)[nH]c2ccc(Br)cc12 (stereo not drawn) [TCMDC-133499] |  | -52.27 |
| COc1ccc(NC(=O)[C@H](Cc2ccccc2)Nc2cc(C)nc(NCCc3ccccc3OC)n2)cc1 [TCMDC-134801] |  | 16.26 |
| Cc1nc2ccc(NC(=O)c3cc(S(=O)(=O)N(C)C)ccc3Cl)cc2s1 [TCMDC-124375] |  | 38.91 |
| COc1ccc2nc(C)cc(NN=Cc3cccc([N+](=O)[O-])c3)c2c1 [TCMDC-123972] |  | 49.98 |
| Cc1nc(-c2nc(NCCc3cnccn3)ncc2-c2ccsc2)sc1C [TCMDC-125363] |  | 69.56 |
| O=C(Nc1ccccc1)N(Cc1cccc(-c2cccc(CNCCc3ccccc3)c2)c1)C1CCN(Cc2ccccc2)CC1 [TCMDC-140587] |  | 90.55 |
| CC(O)C1CCCCN1C(=O)c1cccc(-c2ccc(-c3nc4cc(C(F)(F)F)ccc4[nH]3)cc2)c1 (stereo not drawn) [TCMDC-132334] |  | -28.97 |
| CCC[C@@H]([C@@H](CC1CCCCC1)C(=O)N[C@H](C(=O)Nc1ccccn1)[C@H](C)CC)N(O)C=O [TCMDC-138122] |  | -1.104 |
| Cc1cc(-c2nc3ccc(C(=O)NCc4ccccc4)cc3n2C2CCN(C(=O)c3ccc(-c4ccccc4)cc3)CC2)ccn1 [TCMDC-135884] |  | 25.38 |
| CC1CCN(Cc2c(O)ccc3c(CN4CCC(C)CC4)c(O)ccc23)CC1 [TCMDC-137584] |  | -14.01 |
| Cc1cccc2nc(-c3ccc(-c4ccc(CN5CCOCC5)cc4)cc3)[nH]c12.O=C(O)C(F)(F)F [TCMDC-133825] |  | 20.49 |
| CC(C(=O)OCCOCn1cnc2c(=O)[nH]c(N)nc21)N(C)C(=O)OC(C)(C)C (stereo not drawn) [TCMDC-137343] |  | 21.46 |
| COc1ccc2nccc([C@@H](O)CN3CCC(NCc4nc5ccccc5s4)CC3)c2c1 [TCMDC-140790] |  | -20.83 |
| CC(C)c1sc(-c2ccc(C(C)(C)C)cc2)nc1C(=O)NCCCN1CCCC1=O [TCMDC-133691] |  | 25.46 |

| SMILES | % Inhibition (% Inhibition) [%] | % Inhibition [%] |
| --- | --- | --- |
| Cc1cc(NC(=O)c2cc(S(=O)(=O)N3CCCCC3)ccc2C)no1 [TCMDC-124530] |  | 23.56 |
| Cc1cc(C(=O)NCc2ccc(-c3c(C)noc3C)cc2)n(-c2ccc(Cl)cc2)n1 [TCMDC-133781] |  | 35.85 |
| O=C(NCc1ccccc1)Nc1cccc(-c2cccc(-c3nc4ccc(C(F)(F)F)cc4[nH]3)c2)c1 [TCMDC-133161] |  | -23.46 |
| O=C(NC(=O)c1ccccc1O)c1ccccc1O [TCMDC-125868] |  | 4.896 |
| O=C(C=Cc1ccc(-c2ccccc2)cc1)NC1CCC(CN2CCC(c3c[nH]c4ccccc34)CC2)CC1 (stereo not drawn) [TCMDC-139951] | 123.9 |  |
| O=C(NCCCN1CCCCC1)c1ccc(Nc2nccc(Nc3ccc(Oc4ccccc4)cc3)n2)cc1 [TCMDC-138609] |  | -10.89 |
| O=C(N[C@@H](Cc1ccccc1)[C@H](O)CNC1CCOCC1)c1cc(C2CCCC2)cc(N2CCCCS2(=O)=O)c1 [TCMDC-134938] |  | 31.68 |
| CCCCCCCCc1c(C)[nH]c(C)c(C#N)c1=O [TCMDC-137431] |  | 44.76 |
| Cc1ccc(C(=O)Nc2cccc(CN3CCCN(Cc4ccc(O)cc4)CC3)c2)s1 [TCMDC-141858] |  | 30.58 |
| O=C(/C=C/c1ccc(Cl)c(Cl)c1)N1CCC(CCN2CCc3[nH]c4ccccc4c3C2)CC1 [TCMDC-134173] |  | -40.99 |
| CC(C)Oc1ccc(C=CC(=O)Nc2noc3ccccc23)cc1 [TCMDC-125292] |  | 41.66 |
| Cc1[nH]c(C)c(-c2ccc(CCc3cccc(C(F)(F)F)c3)nc2)c(=O)c1Cl [TCMDC-136014] |  | 76.88 |
| Cc1nc2ccc3ccc(CNc4ccc5c(c4)CN([C@H](CCC(=O)O)C(=O)O)C5=O)cc3c2c(=O)[nH]1 [TCMDC-138033] |  | 21.85 |
| Cc1[nH]c(C)c(-c2ccc(-c3cc(C(F)(F)F)cc(C(F)(F)F)c3)nc2)c(=O)c1Br [TCMDC-136015] |  | 76.88 |
| CC(C)CNC(=O)c1cncc(-c2ccc(CN3CCC(N4CCCC4)CC3)cc2)c1 [TCMDC-134236] |  | 32.19 |
| NC1CCCN(Cc2ccc(-c3cccc(-c4nc5ccc(F)cc5[nH]4)c3)cc2)C1 (stereo not drawn) [TCMDC-133840] |  | 68.96 |
